Reference: PubChem BioAssay
Unmarked numbers belong to inactive results. The rule behind the calls is not given here.

Target: Pantothenate synthetase (Mycobacterium tuberculosis (strain ATCC 25618 / H37Rv)) (UniProt P9WIL5)
Assay: Coupled enzyme confirmation of inhibitors against recombinant Mtb PanC (AID 375);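 note: 0% = full reaction with vehicle and 100% = no enzyme background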
Settings: coupled enzyme assay; at 10 µM, active compounds read high

Chain of Pantothenate synthetase (Mycobacterium tuberculosis (strain ATCC 25618 / H37Rv)) (P9WIL5 whole entry, looked up): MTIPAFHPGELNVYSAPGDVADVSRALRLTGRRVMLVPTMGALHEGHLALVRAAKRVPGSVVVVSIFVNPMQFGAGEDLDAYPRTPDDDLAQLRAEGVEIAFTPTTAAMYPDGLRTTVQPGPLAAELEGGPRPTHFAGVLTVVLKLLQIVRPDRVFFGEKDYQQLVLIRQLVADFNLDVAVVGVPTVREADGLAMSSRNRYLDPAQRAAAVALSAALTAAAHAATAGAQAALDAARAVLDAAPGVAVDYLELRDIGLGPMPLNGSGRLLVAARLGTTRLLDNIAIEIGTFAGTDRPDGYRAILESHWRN

Row | Compound | inhibition [%]
1 | CC(=O)Oc1cccc2c1C(=O)c1c(OC(C)=O)cc(C(=O)O)cc1C2=O | 2
2 | CCOC(=O)C1=C(CN2CCOCC2)NC(=O)NC1c1cc(C)ccc1C (centres undefined) | 2
3 | CNC(=O)CSc1nnc(-c2cccc(S(=O)(=O)N3CCOCC3)c2)n1-c1ccc(F)cc1 | 0
4 | CC(C(=O)c1ccccc1)n1cnc2ccccc2c1=O (centres undefined) | 9
5 | Cc1ccccc1NC(=O)c1ccccc1 | 10
6 | Cc1cccc(NC(=O)c2ccc(S(=O)(=O)N(C)C)cc2)n1 | 0
7 | CC(=O)Nc1ccc(S(=O)(=O)Nc2nc3ccccc3nc2N2CCCC2)cc1 | 8
8 | Cc1cc(Nc2ccc(N3CCC(C)CC3)cc2)n2ncnc2n1 | 0
9 | CC1CCCCC1NC(=O)CCCc1nc2ccccc2c(=O)[nH]1 (centres undefined) | 0
10 | C/C(Cl)=C/Cn1c(SCc2ccc(Cl)cc2)nc2c1c(=O)[nH]c(=O)n2C | 0
11 | Cc1c(C#N)c(N)c(C(=O)c2ccccc2)n1Cc1ccccc1 | 0
12 | Cc1nnc(SCC2=C(C(=O)O)N3C(=O)[C@@H](NC(=O)Cn4cnnn4)[C@H]3SC2)s1 | 0
13 | CC(=O)Nc1ccc(S(=O)(=O)NCC(C)NS(=O)(=O)c2ccc(NC(C)=O)cc2)cc1 (centres undefined) | 2
14 | C=CCOC(=O)C1=C(C)OC(N)=C(C#N)C1c1ccc2c(c1)OCO2 (centres undefined) | 9
15 | O=S(=O)(Nc1ncccn1)c1ccc(Nc2ncnc3ccccc23)cc1 | 6
16 | COc1ccccc1CNC(=O)C1CCN(S(=O)(=O)N2CCCCC2)CC1 | 0
17 | COC(=O)CC(C(=O)Nc1cc(C(=O)OC)cc(C(=O)OC)c1)N1CCN(C)CC1 (centres undefined) | 3
18 | CC(=O)c1cnc2cc(-c3ccccc3)nn2c1C | 0
19 | COc1ccc(S(=O)(=O)N2CN(Cc3ccco3)c3nc4ccccc4nc32)cc1 | 0
20 | O=C(CSc1ncn[nH]1)NC1CC2CCC1C2 (centres undefined) | 0

Row | Compound | inhibition [%]
21 | Cc1nnc(SCc2ccccc2F)n1NCc1cccs1 | 3
22 | CCOC(=O)CSc1nnc([C@H](C)NC(=O)OC(C)(C)C)o1 | 0
23 | O=C(CCNS(=O)(=O)c1ccc(Cl)cc1)NCc1ccccn1 | 0
24 | COc1ccc(C(=O)N2CCOCC2)cc1Br | 6
25 | Cc1cc(C)c(NC(=O)C2CSCCS2)c(C)c1 (centres undefined) | 0
26 | c1coc(Cn2nnnc2CN2CCN(C3CCCC3)CC2)c1 | 0
27 | COc1cc(SC)ccc1C(=O)Nc1ccccc1C#N | 0
28 | C[C@H]1C[C@H]2[C@@H]3CCC4=CC(=O)C=C[C@]4(C)[C@@]3(Cl)[C@@H](O)C[C@]2(C)[C@@]1(O)C(=O)CO | 4
29 | Cc1ccc(N2CC(C)Cn3c2nc2c3c(=O)n(CC(=O)OCc3ccccc3)c(=O)n2C)cc1C (centres undefined) | 0
30 | CC(C)(C)n1ncc2c(=O)n(CC(=O)NCCc3ccccc3)cnc21 | 4
31 | CC1CCN(CCC(=O)Nc2ccc(Br)cc2)CC1 | 0
32 | Cc1ccc(S(=O)(=O)N(CC(=O)N2CCC(C(N)=O)CC2)Cc2ccc(F)cc2)cc1 | 0
33 | Cc1nc2cccc(C(=O)NC3CCCCC3)c2o1 | 0
34 | Cc1cc(OCC(=O)Nc2ccc3oc(-c4ccncc4)nc3c2)ccc1Cl | 0
35 | C[C@H](NC(=O)OC(C)(C)C)C(=O)NCC1CCC(C(=O)O)CC1 (some centres undefined) | 0
36 | COc1ccc(C2C(C#N)=C(N)Oc3cc4c(cc32)OCO4)cc1 (centres undefined) | 0
37 | CCSc1nnc(NC(=O)C(CC)(C(F)(F)F)C(F)(F)F)s1 | 0
38 | CCOc1cc2[nH]c(=S)n(CC3CCCO3)c(=O)c2cc1OCC (centres undefined) | 9
39 | CC(C)(C)n1ncc2c(=O)n(CC(=O)c3ccccc3)cnc21 | 0
